# According to the supplement of paper PMC4022240:
# ± gives the standard deviation.
# Experiments:
# Test in all cases: peptide microarray binding signal (635 nm), min-max normalized on array (fraction of array maximum); higher = stronger binding
# [1] = biological target: T1, HaloTag-ATRX ADD domain (163-292)
# T1 chain: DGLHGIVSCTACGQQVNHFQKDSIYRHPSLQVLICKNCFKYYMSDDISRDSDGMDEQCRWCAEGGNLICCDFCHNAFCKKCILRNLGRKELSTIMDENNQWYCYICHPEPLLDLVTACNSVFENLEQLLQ
# Summary of the method: (§1)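 Within each library, mean intensities of triplicate spots were min-max scaled to give the binding signal. The spots were histone 13-mer peptide–cellulose conjugates on nitrocellulose with a Cy3 tracer, blocked overnight at 4°C. They were then probed for 1 h at 4°C using biotin-labelled HaloTag reader fusions (10 nM to 1 μM) with streptavidin-Alexa Fluor 647 or rabbit histone antibodies (1:10,000 to 1:2,000) with anti-rabbit Alexa 647, and scanned at 635 nm for signal and 532 nm for misprints on an Axon GenePix 4000B.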
# [2] = biological target: HaloTag-ING2 PHD (mouse Ing2 200-280)
# Summary of the method: as §1
# [3] = biological target: anti-H3K4me3 antibody ab8580
# Summary of the method: as §1
# [4] = biological target: anti-H3K9me3 antibody ab8898
# Summary of the method: as §1
# [5] = peptide region: Unmod H2A variant, binder concentration: 50 nM
# [6] = peptide region: Unmod H2A variant, binder concentration: 500 nM
# [7] = peptide region: Unmod H2A variant, binder concentration: 10 nM
# [8] = peptide region: Unmod H2A variant, binder concentration: 100 nM
# [9] = peptide region: Unmod H2A variant, binder concentration: 1:2,000 dilution
# [10] = peptide region: Unmod H2A variant, binder concentration: 1:10,000 dilution
# [11] = peptide region: Unmod H1 variant, binder concentration: 500 nM
# [12] = peptide region: Unmod H1 variant, binder concentration: 100 nM
# [13] = peptide region: Unmod H1 variant, binder concentration: 1:2,000 dilution
# [14] = peptide region: Unmod H1 variant, binder concentration: 50 nM
# [15] = peptide region: Unmod H1 variant, binder concentration: 10 nM
# [16] = peptide region: Unmod H1 variant, binder concentration: 1:10,000 dilution
binder,measurement,setting,value
QGGKARAKSKSRS [Unmod H2A variant Q G G K A R A K S K S R S],peptide microarray binding signal,[1]; [5],0.0112 ± 0.00043
same,peptide microarray binding signal,[1]; [6],0.0328 ± 0.0016
same,peptide microarray binding signal,[2]; [7],0.00824 ± 9.4e-05
same,peptide microarray binding signal,[2]; [8],0.0201 ± 0.0027
same,peptide microarray binding signal,[3]; [9],0.00194 ± 0.00036
same,peptide microarray binding signal,[3]; [10],0.00143 ± 2.4e-05
same,peptide microarray binding signal,[4]; [9],0.000574 ± 1.1e-05
same,peptide microarray binding signal,[4]; [10],0.000807 ± 1.5e-05
KAAAASKKKPAGP [Unmod H1 variant K A A A A S K K K P A G P],peptide microarray binding signal,[1]; [11],0.0113 ± 0.0013
same,peptide microarray binding signal,[2]; [12],0.003402 ± 3e-05
same,peptide microarray binding signal,[3]; [13],0.000321 ± 3.3e-06
same,peptide microarray binding signal,[4]; [13],0.000181 ± 3.4e-06
QGGKARAKAKSRS [Unmod H2A variant Q G G K A R A K A K S R S],peptide microarray binding signal,[1]; [5],0.0073 ± 0.00042
same,peptide microarray binding signal,[1]; [6],0.0168 ± 0.0004
same,peptide microarray binding signal,[2]; [7],0.002507 ± 1.4e-05
same,peptide microarray binding signal,[2]; [8],0.00758 ± 0.0021
same,peptide microarray binding signal,[3]; [9],0.00164 ± 0.00013
same,peptide microarray binding signal,[3]; [10],0.001027 ± 1e-05
same,peptide microarray binding signal,[4]; [9],0.000302 ± 3.1e-06
same,peptide microarray binding signal,[4]; [10],0.000404 ± 4.4e-06
SGRGKQGGKARAK [Unmod H2A variant S G R G K Q G G K A R A K],peptide microarray binding signal,[1]; [5],0.0203 ± 0.0024
same,peptide microarray binding signal,[1]; [6],0.0194 ± 0.0069
same,peptide microarray binding signal,[2]; [7],0.0104 ± 0.00068
same,peptide microarray binding signal,[2]; [8],0.0167 ± 0.00073
same,peptide microarray binding signal,[3]; [9],0.000151 ± 1.7e-06
same,peptide microarray binding signal,[3]; [10],0.00337 ± 0.0001
same,peptide microarray binding signal,[4]; [9],0.00112 ± 1.7e-05
same,peptide microarray binding signal,[4]; [10],0.00133
AAGAKKAKSPKKA [Unmod H1 variant A A G A K K A K S P K K A],peptide microarray binding signal,[1]; [14],0.0119 ± 0.00059
same,peptide microarray binding signal,[1]; [11],0.01348 ± 5.3e-05
same,peptide microarray binding signal,[2]; [15],0.003342 ± 1.8e-05
same,peptide microarray binding signal,[2]; [12],0.00999 ± 0.0011
same,peptide microarray binding signal,[3]; [13],0.00068 ± 1.9e-05
same,peptide microarray binding signal,[3]; [16],0.00143 ± 2.4e-05
same,peptide microarray binding signal,[4]; [13],0.0004379 ± 4.2e-06
same,peptide microarray binding signal,[4]; [16],0.00115
KKAPKSPAKAKAV [Unmod H1 variant K K A P K S P A K A K A V],peptide microarray binding signal,[1]; [14],0.00658 ± 0.0021
same,peptide microarray binding signal,[1]; [11],0.00976 ± 0.00041
same,peptide microarray binding signal,[2]; [15],0.00412 ± 0.0002
same,peptide microarray binding signal,[2]; [12],0.00978 ± 0.00048
same,peptide microarray binding signal,[3]; [13],0.000793 ± 4.5e-05
same,peptide microarray binding signal,[3]; [16],0.00154 ± 3.9e-05
same,peptide microarray binding signal,[4]; [13],0.000347 ± 9.2e-06
same,peptide microarray binding signal,[4]; [16],0.00115 ± 2e-05
KPKTAKPKAAKPK [Unmod H1 variant K P K T A K P K A A K P K],peptide microarray binding signal,[1]; [14],0.0113 ± 0.0004
same,peptide microarray binding signal,[1]; [11],0.00857 ± 0.00027
same,peptide microarray binding signal,[2]; [15],0.00292 ± 8.4e-05
same,peptide microarray binding signal,[2]; [12],0.00914 ± 0.00042
same,peptide microarray binding signal,[3]; [13],0.000736
same,peptide microarray binding signal,[3]; [16],0.00143 ± 2.4e-05
same,peptide microarray binding signal,[4]; [13],0.000529 ± 1.8e-05
same,peptide microarray binding signal,[4]; [16],0.0011 ± 1.1e-05
KAAKPKKAAAKKK [Unmod H1 variant K A A K P K K A A A K K K],peptide microarray binding signal,[1]; [14],0.00972 ± 0.0014
same,peptide microarray binding signal,[1]; [11],0.00767 ± 0.00046
same,peptide microarray binding signal,[2]; [15],0.0034 ± 6.6e-05
same,peptide microarray binding signal,[2]; [12],0.00673 ± 0.00083
same,peptide microarray binding signal,[3]; [13],0.0007173 ± 6.6e-06
same,peptide microarray binding signal,[3]; [16],0.00143
same,peptide microarray binding signal,[4]; [13],0.000619 ± 2.4e-05
same,peptide microarray binding signal,[4]; [16],0.00156 ± 6.6e-05
PKKAKAAKPKKAP [Unmod H1 variant P K K A K A A K P K K A P],peptide microarray binding signal,[1]; [14],0.009 ± 0.00089
same,peptide microarray binding signal,[1]; [11],0.01 ± 0.00062
same,peptide microarray binding signal,[2]; [15],0.00424 ± 0.00016
same,peptide microarray binding signal,[2]; [12],0.00751 ± 0.00063
same,peptide microarray binding signal,[3]; [13],0.0006985 ± 6.5e-06
same,peptide microarray binding signal,[3]; [16],0.00171 ± 3.3e-05
same,peptide microarray binding signal,[4]; [13],0.000589 ± 9.4e-06
same,peptide microarray binding signal,[4]; [16],0.00773 ± 0.0051
KAKSSAKRAGKKK [Unmod H1 variant K A K S S A K R A G K K K],peptide microarray binding signal,[1]; [11],0.016 ± 0.0011
same,peptide microarray binding signal,[2]; [12],0.00369 ± 5.6e-05
same,peptide microarray binding signal,[3]; [13],0.00034 ± 6.1e-06
same,peptide microarray binding signal,[4]; [13],0.000227
AKAVKPKAAKPKT [Unmod H1 variant A K A V K P K A A K P K T],peptide microarray binding signal,[1]; [14],0.0116 ± 0.00013
same,peptide microarray binding signal,[1]; [11],0.00791 ± 0.00033
same,peptide microarray binding signal,[2]; [15],0.00304 ± 8.9e-05
same,peptide microarray binding signal,[2]; [12],0.00765 ± 0.00045
same,peptide microarray binding signal,[3]; [13],0.000774 ± 2.8e-05
same,peptide microarray binding signal,[3]; [16],0.00137 ± 1.3e-05
same,peptide microarray binding signal,[4]; [13],0.000453 ± 1.3e-05
same,peptide microarray binding signal,[4]; [16],0.000865 ± 9e-06
